Screening data: PubChem, National Center for Advancing Translational Sciences (NCATS)
A selection: hits, their analogues and other compounds. The true share with any hit is near 9.3%.
Vaccinia mCherry: inhibitors of vaccinia virus infection (mCherry reporter signal); Potency, µM (titrated, usually from 36.5 µM), actives largely listed as inhibitors; actives 0.63% (n = 310,000); AID 720579; Vaccinia virus mCherry reporter infection, fluorescence; calls by dose curve; tested in A549 cells; also: nearly all actives have a fitted effect of over 35% in size
Sm TGR block: blocks Schistosoma mansoni thioredoxin glutathione reductase; actives 3% (n = 360,000); purified TGR, DTNB reduction, TNB absorbance 405 nm; AID 485364; Potency, µM (series often up to 114 µM), hits mostly inhibitors; Q962Y6; also: nearly all actives have a fitted effect of over 60% in size
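Kinetic colorimetric format: TGR-catalysed, NADPH-driven DTNB reduction monitored via TNB absorbance. Enzyme dispensed at 20 nM; compound exposure 15 min at room temperature before reaction start.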
Vaccinia Venus: inhibitors of vaccinia virus (Venus reporter) | AID 720580 | actives 0.46% (n = 330,000) | Vaccinia virus Venus reporter expression, fluorescence | Potency, µM (doses to about 36.5 µM), actives largely listed as inhibitors; calls by dose curve; tested in A549 cells; also: nearly all actives have a fitted effect of over 30% in size
FMDV antiviral: blocks foot and mouth disease virus | Potency, µM (titrated, usually from 57.9 µM), actives largely listed as inhibitors | FMDV antiviral cell-based qHTS | actives 1.2% (n = 410,000); calls by dose curve; tested in HEK293T cells; also: read-out not given here; nearly all actives have a fitted effect of over 45% in size
HCMV antiviral: human cytomegalovirus inhibition. actives 4.5% (n = 410,000). HFF cells, HCMV-luciferase reporter, 72 h; active compounds read low. activity change, negative = inhibition, % at 57.5 µM; in the data active = activity change below about -60%; inconclusive = no clear call, values can overlap the other calls; inactive = above about -39%
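Two-dose cell screen: HFF monolayers treated with compounds and infected with luciferase-expressing HCMV at 1 PFU/cell, 72 h at 37C, then lysed for luciferase measurement.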
HCV inhibitor: inhibitors of hepatitis C virus infection. Huh7.5.1 HCVcc-Cre infection, luciferase reporter, 44 h. Potency, µM (top dose mostly 41.8 µM), usual class: inhibitors. AID 651820. actives 3.4% (n = 340,000)
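Infectious HCV cell culture screen: compound-treated cells (1,000/well, pre-plated 4 h) are infected with HCVcc-Cre at roughly 0.5 moi and grown 44 h. Infection is quantified by luciferase signal after 15 min substrate incubation at room temperature.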
A number is an active result; [ ] = another dose, or the depositor's remark. Unless noted, calls follow the shape of the dose curve; as a rule, active = well fitted curve in the direction sought with a large enough effect; inconclusive = small, poorly fitted or top-dose-only effect, or another doubt; inactive = no such curve, though single readings can be large; an effect the other way counts as inactive or inconclusive.

For O=C(COc1ccccc1C(=O)c1cnn(-c2ccccc2)c1)Nc1ccc2ccccc2c1 the results were Vaccinia mCherry inactive, Sm TGR block inactive, Vaccinia Venus inactive, FMDV antiviral inactive, HCMV antiviral inactive and HCV inhibitor 12.6µM.
`O=C(c1ccc(S(=O)(=O)c2cccc(Cl)c2)c([N+](=O)[O-])c1)N1CCN(Cc2ccccc2)CC1` gave Vaccinia mCherry inactive, Sm TGR block inactive, Vaccinia Venus inactive, FMDV antiviral 11µM, HCMV antiviral inactive and HCV inhibitor inconclusive.
For Cc1ccc(-c2noc(C3CCCN(C(=O)c4ccc(Cl)cc4)C3)n2)o1 (stereo unspecified) the results were Vaccinia mCherry inactive, Sm TGR block inactive, Vaccinia Venus inactive, FMDV antiviral inactive, HCMV antiviral inactive and HCV inhibitor inconclusive.
Screening CCCNC(=O)c1cn(CC)c2cc(N3CCN(C(=O)c4ccco4)CC3)c(F)cc2c1=O returned Sm TGR block inactive, FMDV antiviral inactive, HCMV antiviral inactive and HCV inhibitor 10µM.
`COc1ccc(CCNC(=O)CCN2C(=O)COc3ccccc32)cc1OC` gave Vaccinia mCherry inactive, Sm TGR block inactive, Vaccinia Venus inactive, HCMV antiviral inactive and HCV inhibitor inactive.
`COc1ccc(C(=O)N[C@H]2CC[C@@]34CCCN3C(=O)CCC[C@H]4[C@H]2Cc2ccccc2)cc1` gave HCMV antiviral inactive.
COc1ccc(-c2noc(CSc3nnc(Cc4ccccc4)n3-c3ccc(F)cc3)n2)cc1 was read as Vaccinia mCherry inactive, Sm TGR block inactive, Vaccinia Venus inactive, FMDV antiviral inactive and HCMV antiviral inactive.
Screening COc1ccc(N(C(=O)CCl)C(C(=O)NC2CCCCC2)c2cccnc2)cc1 (stereo unspecified) returned Vaccinia mCherry 11µM, Sm TGR block 14µM, Vaccinia Venus 2.8µM, FMDV antiviral 11µM, HCMV antiviral -102 and HCV inhibitor 3.2µM.
Cc1sc2ncnc(N3CCC(C(=O)Nc4nc(-c5ccc(F)cc5)cs4)CC3)c2c1C was read as Vaccinia mCherry inactive, Sm TGR block inactive, Vaccinia Venus inactive, FMDV antiviral inactive, HCMV antiviral -65 and HCV inhibitor inconclusive.
Screening CC(C)NC(=O)CN1C(=O)C(C)(C)Oc2ccc(C(=O)NC3CCCCC3)cc21 returned Vaccinia mCherry inactive, Sm TGR block inactive, Vaccinia Venus inactive, FMDV antiviral inactive, HCMV antiviral inactive and HCV inhibitor inactive.
Screening COc1ccc(NC(=O)CNC(c2ccccc2)c2ccccc2)cc1 returned Sm TGR block inactive, FMDV antiviral inactive, HCMV antiviral inactive and HCV inhibitor inactive.
O=S(=O)(CCN1C=CC(C(F)(F)F)=NCC1)c1ccc(F)cc1 was read as Vaccinia mCherry inactive, Sm TGR block inactive, Vaccinia Venus inactive, FMDV antiviral inactive, HCMV antiviral inactive and HCV inhibitor inactive.
Screening COc1ccc(C(=O)/C(C#N)=N/Nc2cccc([N+](=O)[O-])c2)cc1 returned FMDV antiviral inconclusive, HCMV antiviral -98.3 and HCV inhibitor 11.2µM.
Screening C#CCNC(=O)C1=C[C@@H](C(C)(C)C)C[C@@H](OCc2ccc(CO)cc2)O1 returned Vaccinia mCherry inactive, Sm TGR block 35µM, Vaccinia Venus inactive, FMDV antiviral inactive, HCMV antiviral inactive and HCV inhibitor inactive.
Screening CN1CCN(c2ccc(NC(=O)c3ccc(-c4ccc(Br)cc4)o3)cc2)CC1 returned Vaccinia mCherry inconclusive, Sm TGR block inactive, Vaccinia Venus inactive, FMDV antiviral inactive, HCMV antiviral inactive and HCV inhibitor 10µM.
`CC(C)C12CN3CC(C(C)C)(CN(C1)C3c1ccco1)C2=O` (stereo unspecified) gave Sm TGR block inactive, FMDV antiviral inactive, HCMV antiviral inactive and HCV inhibitor inactive.
Cc1cc(C)c2cc(CN(Cc3ccc4c(c3)OCO4)Cc3nnnn3Cc3ccco3)c(=O)[nH]c2c1 was read as Sm TGR block 39.8µM, Vaccinia Venus inconclusive, FMDV antiviral inactive, HCMV antiviral inactive and HCV inhibitor inconclusive.
CN(C)c1oc(-c2ccc(OCc3ccccc3)cc2)nc1C#N was read as Vaccinia mCherry inactive, Sm TGR block 100µM, Vaccinia Venus inactive, FMDV antiviral inactive, HCMV antiviral inactive and HCV inhibitor inconclusive.
`CCOC(=O)C1CCCN(C(=O)c2ccccc2SCCOC)C1` (stereo unspecified) gave Vaccinia mCherry inactive, Sm TGR block inactive, Vaccinia Venus inactive, HCMV antiviral inactive and HCV inhibitor inactive.
For CCOC(=O)c1c(NC(=O)COC(=O)Cn2cnc3ccccc32)sc(C)c1C the results were Vaccinia mCherry 10µM, Sm TGR block inactive, Vaccinia Venus inconclusive, FMDV antiviral inactive, HCMV antiviral inactive and HCV inhibitor inconclusive.
For CCOc1ccc(NS(=O)(=O)c2ccc3[nH]c4c(c3c2)CCCCC4)cc1 the results were Vaccinia mCherry inactive, Sm TGR block inactive, Vaccinia Venus inactive, FMDV antiviral inactive and HCMV antiviral -103.0.
COc1c([N+](=O)[O-])c(=O)oc2ccccc12 was read as Vaccinia mCherry inactive, Sm TGR block inactive, Vaccinia Venus inactive, FMDV antiviral inactive, HCMV antiviral inactive and HCV inhibitor inactive.
`COc1cccc(CC(=O)Nc2ccccc2N2CCCC2)c1` gave Sm TGR block inactive, FMDV antiviral inactive and HCV inhibitor inactive.
O=C(NC1CCSc2ccccc21)c1cc(S(=O)(=O)N2CCOCC2)ccc1F (stereo unspecified) was read as Vaccinia mCherry inactive, Sm TGR block inactive, Vaccinia Venus inactive, FMDV antiviral inactive, HCMV antiviral inactive and HCV inhibitor inactive.
Screening Cc1ccccc1C(=O)NC(C)c1nnc2n1CCN(Cc1ccnc3ccccc13)CC2 (stereo unspecified) returned Vaccinia mCherry inactive, Vaccinia Venus inactive and FMDV antiviral inactive.
`CC(=O)N1CCN(c2ccc(NCc3ccccc3)cc2)CC1` gave Sm TGR block inactive, FMDV antiviral inactive, HCMV antiviral inactive and HCV inhibitor inactive.
O=C(Nc1cccc([N+](=O)[O-])c1)c1ccc2ccccc2c1O was read as Vaccinia mCherry 10µM, Sm TGR block inactive, Vaccinia Venus inconclusive, FMDV antiviral inactive, HCMV antiviral -80.1 and HCV inhibitor inconclusive.
`COc1ccc(/C=C(/NC(=O)c2cccs2)C(=O)N2CCOCC2)cc1OC` gave Vaccinia mCherry inactive, Sm TGR block inactive, Vaccinia Venus inactive, FMDV antiviral inactive, HCMV antiviral inactive and HCV inhibitor inactive.
`O=C(c1cc(COc2ccc(F)cc2F)on1)N1CCN(C(=O)c2ccco2)CC1` gave Vaccinia mCherry inactive, Sm TGR block 25.1µM, Vaccinia Venus inactive, FMDV antiviral inactive, HCMV antiviral inactive and HCV inhibitor inactive.
